Test [1] deals with T1, Serine/threonine-protein kinase Nek9 (Homo sapiens) (UniProt Q8TD19).
T1 sequence (whole entry): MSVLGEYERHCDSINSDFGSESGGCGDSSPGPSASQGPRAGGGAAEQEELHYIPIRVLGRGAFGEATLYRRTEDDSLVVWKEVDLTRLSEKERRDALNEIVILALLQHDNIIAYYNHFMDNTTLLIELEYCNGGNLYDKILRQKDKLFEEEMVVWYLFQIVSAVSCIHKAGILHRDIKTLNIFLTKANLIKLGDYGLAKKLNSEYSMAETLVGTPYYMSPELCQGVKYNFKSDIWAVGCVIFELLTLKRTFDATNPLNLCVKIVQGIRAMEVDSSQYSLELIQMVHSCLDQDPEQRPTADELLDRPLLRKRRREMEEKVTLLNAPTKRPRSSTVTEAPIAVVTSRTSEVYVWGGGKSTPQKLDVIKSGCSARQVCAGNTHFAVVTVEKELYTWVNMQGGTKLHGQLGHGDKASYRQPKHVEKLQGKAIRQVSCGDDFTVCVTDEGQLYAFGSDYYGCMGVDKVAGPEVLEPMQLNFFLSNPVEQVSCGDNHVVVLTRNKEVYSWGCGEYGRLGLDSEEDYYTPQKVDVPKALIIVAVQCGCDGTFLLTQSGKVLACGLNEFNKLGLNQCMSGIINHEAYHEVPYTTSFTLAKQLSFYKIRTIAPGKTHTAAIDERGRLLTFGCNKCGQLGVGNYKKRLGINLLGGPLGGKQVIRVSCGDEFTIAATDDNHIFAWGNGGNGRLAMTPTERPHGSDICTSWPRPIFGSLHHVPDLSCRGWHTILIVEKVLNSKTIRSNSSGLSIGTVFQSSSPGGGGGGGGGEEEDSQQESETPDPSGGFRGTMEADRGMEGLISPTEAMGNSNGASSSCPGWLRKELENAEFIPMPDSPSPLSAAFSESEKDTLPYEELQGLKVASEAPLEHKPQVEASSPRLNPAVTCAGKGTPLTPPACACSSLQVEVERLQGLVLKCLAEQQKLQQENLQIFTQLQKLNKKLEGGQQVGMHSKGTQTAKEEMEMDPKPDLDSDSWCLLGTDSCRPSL
The following applies: at 1 µM.

For test [2], the target named is Serine/threonine-protein kinase PLK1 (Homo sapiens) (UniProt P53350). The following applies: at 0.1 µM.
Test [3] shares this target. The settings on record: at 1 µM.
Test [4] deals with T2, Dual specificity protein kinase TTK (Homo sapiens) (UniProt P33981).
T2 sequence (whole entry): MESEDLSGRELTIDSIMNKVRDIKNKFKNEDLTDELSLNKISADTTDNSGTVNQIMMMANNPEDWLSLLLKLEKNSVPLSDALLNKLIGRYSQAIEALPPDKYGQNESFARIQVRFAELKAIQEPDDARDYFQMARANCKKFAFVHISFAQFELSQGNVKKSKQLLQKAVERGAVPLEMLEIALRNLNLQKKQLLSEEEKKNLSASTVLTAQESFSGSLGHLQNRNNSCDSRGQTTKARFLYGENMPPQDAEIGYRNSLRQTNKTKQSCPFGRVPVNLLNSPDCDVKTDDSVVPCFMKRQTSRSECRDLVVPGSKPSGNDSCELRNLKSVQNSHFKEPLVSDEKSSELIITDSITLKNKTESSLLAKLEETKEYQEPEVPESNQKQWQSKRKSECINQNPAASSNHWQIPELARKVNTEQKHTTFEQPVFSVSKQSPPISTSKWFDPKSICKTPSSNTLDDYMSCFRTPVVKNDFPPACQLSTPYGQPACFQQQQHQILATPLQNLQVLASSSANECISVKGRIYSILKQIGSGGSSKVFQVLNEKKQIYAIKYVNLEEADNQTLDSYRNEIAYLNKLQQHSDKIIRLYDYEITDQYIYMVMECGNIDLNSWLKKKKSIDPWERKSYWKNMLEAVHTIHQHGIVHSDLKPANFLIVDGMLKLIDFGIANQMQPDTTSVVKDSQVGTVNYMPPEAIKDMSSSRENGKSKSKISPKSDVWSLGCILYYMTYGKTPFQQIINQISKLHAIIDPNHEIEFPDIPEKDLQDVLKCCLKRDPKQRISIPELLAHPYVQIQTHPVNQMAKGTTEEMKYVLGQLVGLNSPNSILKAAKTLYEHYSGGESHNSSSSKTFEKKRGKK
The following applies: at 0.1 µM.

Test [5] deals with T3, Receptor-type tyrosine-protein kinase FLT3 (Homo sapiens), P36888 [D835Y].
T3 sequence (whole entry): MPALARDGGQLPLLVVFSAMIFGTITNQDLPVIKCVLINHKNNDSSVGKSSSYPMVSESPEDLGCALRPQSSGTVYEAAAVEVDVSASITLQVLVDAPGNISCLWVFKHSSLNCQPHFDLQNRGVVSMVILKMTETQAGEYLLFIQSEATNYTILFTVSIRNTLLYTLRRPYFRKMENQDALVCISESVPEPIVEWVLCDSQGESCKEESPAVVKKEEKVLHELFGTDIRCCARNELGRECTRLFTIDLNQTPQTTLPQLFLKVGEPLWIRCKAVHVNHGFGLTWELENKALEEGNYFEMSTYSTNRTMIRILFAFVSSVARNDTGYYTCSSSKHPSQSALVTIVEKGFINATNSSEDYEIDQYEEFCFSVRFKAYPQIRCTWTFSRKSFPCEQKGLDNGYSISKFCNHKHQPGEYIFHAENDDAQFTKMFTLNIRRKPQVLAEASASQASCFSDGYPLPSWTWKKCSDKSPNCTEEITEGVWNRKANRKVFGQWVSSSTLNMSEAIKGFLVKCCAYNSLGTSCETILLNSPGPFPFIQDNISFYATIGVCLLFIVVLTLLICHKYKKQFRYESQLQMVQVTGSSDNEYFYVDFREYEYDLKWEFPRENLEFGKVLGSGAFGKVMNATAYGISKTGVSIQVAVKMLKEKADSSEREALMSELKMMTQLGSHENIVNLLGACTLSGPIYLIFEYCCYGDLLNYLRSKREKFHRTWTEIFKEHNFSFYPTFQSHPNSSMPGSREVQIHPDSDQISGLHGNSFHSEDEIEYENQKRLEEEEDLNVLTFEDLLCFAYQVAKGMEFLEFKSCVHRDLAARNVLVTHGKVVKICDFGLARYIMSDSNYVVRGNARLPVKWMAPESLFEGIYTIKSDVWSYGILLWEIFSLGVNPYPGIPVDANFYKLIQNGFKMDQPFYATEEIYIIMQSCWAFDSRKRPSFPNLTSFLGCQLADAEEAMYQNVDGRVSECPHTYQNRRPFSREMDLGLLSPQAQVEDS
The settings on record: at 1 µM.

In test [6] the target is Vascular endothelial growth factor receptor 3 (Homo sapiens) (UniProt P35916). The settings on record: at 0.1 µM.
Test [7] shares this target. The following applies: at 1 µM.
Test [8] has as its target Macrophage colony-stimulating factor 1 receptor (Homo sapiens) (UniProt P07333). The settings on record: at 0.1 µM.
Test [9] shares this target. The settings on record: at 1 µM.
The target of test [10] is Tyrosine-protein kinase Fyn (Homo sapiens) (UniProt P06241). The settings on record: at 0.1 µM.

These results are taken from ChEMBL document CHEMBL1961873, “Compounds: GSK PKIS; Assays: Nanosyn kinase panel” (2012).

Each structure is given as a SMILES string. Values joined by “and” are separate entries in the source; they are usually repeats but may differ in a detail not shown here. Identical values can stand only once.

Sequence of Tyrosine-protein kinase Fyn (Homo sapiens) (P06241 2-537 limits assumed): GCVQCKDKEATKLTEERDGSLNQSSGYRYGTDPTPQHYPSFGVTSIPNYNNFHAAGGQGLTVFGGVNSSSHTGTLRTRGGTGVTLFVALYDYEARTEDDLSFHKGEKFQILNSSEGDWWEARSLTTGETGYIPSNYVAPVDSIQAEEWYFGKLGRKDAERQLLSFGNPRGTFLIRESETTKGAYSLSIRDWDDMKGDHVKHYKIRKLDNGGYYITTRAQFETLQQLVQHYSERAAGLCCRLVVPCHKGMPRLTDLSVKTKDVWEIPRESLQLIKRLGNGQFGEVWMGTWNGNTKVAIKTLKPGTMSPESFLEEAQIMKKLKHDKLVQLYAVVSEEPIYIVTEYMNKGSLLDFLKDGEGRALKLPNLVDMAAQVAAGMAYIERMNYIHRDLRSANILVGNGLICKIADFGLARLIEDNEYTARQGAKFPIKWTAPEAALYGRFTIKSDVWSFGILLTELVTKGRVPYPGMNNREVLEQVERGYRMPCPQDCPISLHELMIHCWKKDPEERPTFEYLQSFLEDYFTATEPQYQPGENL
Sequence of Macrophage colony-stimulating factor 1 receptor (Homo sapiens) (P07333 whole entry): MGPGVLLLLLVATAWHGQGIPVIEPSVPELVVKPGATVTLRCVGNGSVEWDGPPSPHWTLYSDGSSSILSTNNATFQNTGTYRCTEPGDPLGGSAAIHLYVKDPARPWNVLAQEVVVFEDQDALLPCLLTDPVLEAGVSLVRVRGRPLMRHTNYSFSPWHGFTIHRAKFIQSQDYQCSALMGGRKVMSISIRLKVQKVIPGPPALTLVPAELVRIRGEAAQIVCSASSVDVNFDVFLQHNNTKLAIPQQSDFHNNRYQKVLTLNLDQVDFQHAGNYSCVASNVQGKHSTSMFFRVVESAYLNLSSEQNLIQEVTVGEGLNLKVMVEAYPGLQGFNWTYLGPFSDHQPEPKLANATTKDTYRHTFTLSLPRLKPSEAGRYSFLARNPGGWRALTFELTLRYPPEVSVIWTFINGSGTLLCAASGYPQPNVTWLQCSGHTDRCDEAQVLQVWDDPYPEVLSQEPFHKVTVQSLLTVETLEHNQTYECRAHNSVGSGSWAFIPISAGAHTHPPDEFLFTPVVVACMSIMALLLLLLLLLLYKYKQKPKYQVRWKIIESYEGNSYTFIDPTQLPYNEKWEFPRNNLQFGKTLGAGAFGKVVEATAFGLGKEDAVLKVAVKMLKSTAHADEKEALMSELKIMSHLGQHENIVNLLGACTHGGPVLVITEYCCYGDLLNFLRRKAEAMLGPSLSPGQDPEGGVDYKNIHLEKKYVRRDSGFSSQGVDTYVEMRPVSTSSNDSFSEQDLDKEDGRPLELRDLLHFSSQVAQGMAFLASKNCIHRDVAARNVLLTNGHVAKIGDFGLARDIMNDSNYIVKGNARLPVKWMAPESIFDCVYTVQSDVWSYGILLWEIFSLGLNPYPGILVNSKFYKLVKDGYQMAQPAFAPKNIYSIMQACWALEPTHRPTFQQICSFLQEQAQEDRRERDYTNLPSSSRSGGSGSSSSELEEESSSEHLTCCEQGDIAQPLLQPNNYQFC
Sequence of Vascular endothelial growth factor receptor 3 (Homo sapiens) (P35916 whole entry): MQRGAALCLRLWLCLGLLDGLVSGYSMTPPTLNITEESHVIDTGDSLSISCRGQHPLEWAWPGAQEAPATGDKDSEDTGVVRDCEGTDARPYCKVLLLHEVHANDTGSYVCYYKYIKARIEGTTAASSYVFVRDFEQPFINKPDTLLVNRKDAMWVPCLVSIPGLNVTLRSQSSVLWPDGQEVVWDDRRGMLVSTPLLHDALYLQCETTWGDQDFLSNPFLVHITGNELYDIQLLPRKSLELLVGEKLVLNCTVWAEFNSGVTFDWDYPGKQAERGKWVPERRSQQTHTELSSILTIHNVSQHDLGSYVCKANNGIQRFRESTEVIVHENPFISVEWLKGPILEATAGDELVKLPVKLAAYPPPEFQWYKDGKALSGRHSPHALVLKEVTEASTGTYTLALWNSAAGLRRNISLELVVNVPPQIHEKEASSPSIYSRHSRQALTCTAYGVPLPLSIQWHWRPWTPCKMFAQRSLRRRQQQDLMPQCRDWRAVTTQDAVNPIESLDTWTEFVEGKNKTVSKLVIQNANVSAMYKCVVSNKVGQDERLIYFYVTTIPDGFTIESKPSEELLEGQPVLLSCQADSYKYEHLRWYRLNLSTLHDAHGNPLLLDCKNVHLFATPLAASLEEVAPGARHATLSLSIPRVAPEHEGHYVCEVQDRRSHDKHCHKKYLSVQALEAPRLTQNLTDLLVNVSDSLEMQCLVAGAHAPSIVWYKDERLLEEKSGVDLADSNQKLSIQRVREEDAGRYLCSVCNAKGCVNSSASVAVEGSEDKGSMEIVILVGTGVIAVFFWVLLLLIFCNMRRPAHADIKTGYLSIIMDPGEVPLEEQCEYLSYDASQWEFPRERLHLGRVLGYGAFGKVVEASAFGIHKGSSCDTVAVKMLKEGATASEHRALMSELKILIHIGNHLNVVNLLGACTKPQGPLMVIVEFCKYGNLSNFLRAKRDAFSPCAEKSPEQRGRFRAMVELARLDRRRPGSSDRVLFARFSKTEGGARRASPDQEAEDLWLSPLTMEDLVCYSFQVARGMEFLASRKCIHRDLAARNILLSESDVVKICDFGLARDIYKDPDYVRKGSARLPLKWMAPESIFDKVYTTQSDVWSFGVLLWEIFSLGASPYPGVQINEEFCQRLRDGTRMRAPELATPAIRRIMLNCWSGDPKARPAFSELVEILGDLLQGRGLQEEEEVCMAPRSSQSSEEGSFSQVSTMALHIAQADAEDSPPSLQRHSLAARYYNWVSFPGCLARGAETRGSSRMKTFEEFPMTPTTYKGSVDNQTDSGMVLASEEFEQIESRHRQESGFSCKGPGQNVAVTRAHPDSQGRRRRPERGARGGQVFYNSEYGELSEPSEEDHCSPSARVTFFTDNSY
Sequence of Serine/threonine-protein kinase PLK1 (Homo sapiens) (P53350 whole entry): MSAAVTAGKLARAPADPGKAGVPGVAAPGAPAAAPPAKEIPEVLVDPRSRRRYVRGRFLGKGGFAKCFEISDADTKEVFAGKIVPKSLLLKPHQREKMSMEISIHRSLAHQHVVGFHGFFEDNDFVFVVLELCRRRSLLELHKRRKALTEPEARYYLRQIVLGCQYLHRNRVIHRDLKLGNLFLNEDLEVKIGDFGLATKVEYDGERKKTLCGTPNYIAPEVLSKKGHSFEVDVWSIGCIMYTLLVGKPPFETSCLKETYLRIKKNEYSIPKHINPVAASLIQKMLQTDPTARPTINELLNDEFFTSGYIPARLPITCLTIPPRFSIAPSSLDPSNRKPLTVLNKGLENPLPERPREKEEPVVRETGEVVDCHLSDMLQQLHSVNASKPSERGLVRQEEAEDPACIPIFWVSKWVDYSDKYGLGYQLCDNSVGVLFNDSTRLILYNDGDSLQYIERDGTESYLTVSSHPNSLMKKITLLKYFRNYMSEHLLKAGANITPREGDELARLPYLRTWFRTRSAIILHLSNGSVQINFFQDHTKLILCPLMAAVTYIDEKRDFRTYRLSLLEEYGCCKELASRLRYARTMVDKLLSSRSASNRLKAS

`CS(=O)(=O)Nc1ccc(-c2ccc3c(NC(=O)C4CC4)n[nH]c3c2)cc1`: the inhibition in test [1] is -0.22%; in test [2], 4.12%; in test [3], 4.87%; in test [4], 7.49%; in [5] it was 3.86%; in test [6], -0.12%. Also, the inhibition in test [7] came out at 2.39%; in test [8], 1.7%; in [9], 3.16%; in test [10], 0.67%.

Take `Nc1nccc(-c2c(-c3ccc(F)cc3)ncn2C2CCNCC2)n1`: the inhibition in test [1] is 3.57% and -1.29%; in test [2], -0.73% and -0.83%; in test [3], 0.68% and 2.5%; in [4] it was -4.46% and 0.75%; in [5] it was 4.31% and -2.1%; in test [6] it was 0.55% and 1.51%. Moreover, the inhibition in [7] is -0.68% and 1.04%; in test [8], -0.4% and 1.93%; in test [9], 0.46% and 3.61%; in [10], -0.69% and 0.67%.

As to `CCOc1ccc2c(-c3ccnc(Nc4cc(OC)cc(C(F)(F)F)c4)n3)cnn2n1`, the inhibition in [1] is 7.2%; in [2] it was 0.53%; in [3], 1.68%; in test [4], -0.36%; in test [5] it was 17%; in test [6] it was 15.8%. Moreover, the inhibition in [7] was found to be 22.8%; in test [8] it was 2.34%; in test [9], 17.2%; in test [10], 3.33%.

As to `CC1(C)CC(n2cnc(-c3ccc(F)cc3)c2-c2ccnc(N)n2)CC(C)(C)N1`, the inhibition was 2.47% in test [1]; 2.09% in test [2]; 0.76% in [3]; -0.55% in [4]; 0.24% in test [5]; 3.06% in [6]. The inhibition was 2.77% in test [7], 1.31% in [8], 0.54% in test [9] and 1.49% in [10].

On to `c1cnn2ncc(-c3ccnc(NCCCN4CCOCC4)n3)c2c1`, for which the inhibition in [1] stood at 9.51%; in test [2], 4.18%; in test [3], 3.55%; in [4] it was 9.47%; in [5], 1.99%; in test [6], 0.01%. The inhibition in test [7] was 0.07%; in test [8], -0.33%; in test [9], 5.17%; in test [10] it was 2.47%.

With `CN(C)CCNC(=O)Nc1ccc(N(C)c2ccnc(Nc3ccc(CS(C)(=O)=O)cc3)n2)cc1`, the inhibition in test [1] is 4.76%; in [2], 3.28%; in test [3] it was 3.61%; in test [4], 6.19%; in [5], 5.12%; in [6], 2.39%. Besides, the inhibition came to 4.9% in test [7], 14.8% in [8], 67.3% in test [9] and 1.66% in [10].

For `Cc1cc(O)cc(C)c1/C=C/c1cncc(C(N)=O)c1`, the inhibition in test [1] was 0.49%; in test [2], 2.01%; in test [3], 1.27%; in test [4], 4.3%; in [5] it was 2.14%; in [6], 1.77%. Also, the inhibition amounted to 0.45% in [7], 5.27% in test [8], 31.3% in test [9] and 5.86% in test [10].

`Fc1cccc(COc2ccc(Nc3ncncc3C#Cc3ccccc3)cc2Cl)c1`: the inhibition in test [1] was 8.71%; in [2] it was 3.37%; in test [3], 3.17%; in test [4], 7.47%; in test [5], -0.95%; in [6], 4.04%. For the same compound, the inhibition in [7] was determined as 0.69%; in test [8], 3.32%; in test [9], 4.86%; in [10] it was 1.15%.
